Results on 35 compounds are retold here after ChEMBL document CHEMBL4513149, “CO-ADD screening of MMV (CH) - MMV compounds” (2021).

SMILES strings stand for the structures. Results with a measured potency or affinity are listed apart.

The test system of the first assay is Candida albicans. Conditions: 20 µM.
For orientation: Inhibition means the drop in the measured response relative to a control, in per cent. For `CCc1nc2ccccc2n1CC(O)COc1cc(C)ccc1Cl` (stereo not given), the Inhibition is 1.23%.
As for `CN1CCC(c2cc(-c3ccncc3)c(-c3ccc(F)cc3)[nH]2)CC1`, the Inhibition is 0.45%.
Still for that read-out and setting: then `Nc1ncnc2c1c(Cc1cccc3ccccc13)nn2CC1CCNCC1`, with 2.11%; and `COc1ccc(-c2cc(NC(=O)c3ccc(F)cc3Cl)ccc2OC)cc1`, with 5.2%; and `O=C(Nc1ccc(F)c(-c2nc3cc(-c4ccccc4)cnc3[nH]2)c1)N1CCCC1`, with 49.9%.
Still for that read-out and setting: then `C[C@H](C(N)=O)N1CCCC[C@@H]1c1ccc(OCc2cccc(F)c2)cc1`, with 2.97%; and `CC(C)(CN)c1nc(-c2ccc(Cl)c(O)c2)c(-c2ccnc(N)n2)[nH]1.O=C(O)C(F)(F)F.O=C(O)C(F)(F)F`, with 2.09%.
The same measure, in the same setting: then `O=C(OCc1ccccc1)N1CCC(c2cc(-c3ccncc3)c(-c3ccc(F)cc3)[nH]2)CC1`, with 3.85%.
Consider `CC(C)(C)n1nc(-c2ccccc2)c2c(N)ncnc21`, for which the Inhibition was 1.46%.
Same read-out and setting: then `Cc1cc(C(=O)Nc2ccc(-c3ccccc3)cc2)no1`, with 4.46%; and `COc1ccc(-c2nn(C(C)C)c3ncnc(N)c23)cc1OC`, with 2.58%; and `Cc1cc(NC(=O)c2ccc(S(=O)(=O)N(Cc3ccccc3)C(C)C)cc2)no1`, with 1.89%.
Still for that read-out and setting: then `Cc1ccc2[nH]c(C3CCCNC3)c(-c3ccncc3)c2c1.Cl.Cl` (stereo not given), with 4.63%; and `C[C@H](c1ccc2c(c1)CCCC2)N(C)c1ncc2c(N)nc(N)nc2n1`, with 3.88%; and `COc1ccc(C2=NCCN2)cc1-c1cn(-c2cccc(C3=NCCN3)c2)nn1.O=C(O)C(F)(F)F.O=C(O)C(F)(F)F`, with 2.35%.
As for `Cc1ncc(-c2ccnc(Nc3ccc(S(C)(=O)=O)cc3)n2)n1C(C)C` [AZD-5438], the Inhibition was found to be 6.64%.
Still for that read-out and setting: then `CC(C)(C)OC(=O)N1CCN(c2cc(-c3ccc(Oc4ccccc4)cc3)n[nH]2)CC1`, with 5.58%; and `CC(=O)N(CCN(C(=O)c1ccc(F)cc1)c1ccccc1)c1ccccc1`, with 4.16%.
Same read-out and setting: in the case of `Cc1cc2ccccc2n1CC(=O)N1CC(C(=O)N2CCCCC2)Oc2ccccc21` (stereo not given) it was 4.16%; in that of `OCc1ccc(-c2cncc(Nc3cccc(Cl)c3)c2)cc1`, 4.13%.
Take `Cc1ccc2oc(-c3cc(NC(=O)Cc4ccccc4)ccc3Cl)nc2c1`: the Inhibition was 14.6%.
On the same count and under the same terms, then `COc1cc(C2=NCCN2)ccc1-n1cc(-c2cccc(C3=NCCN3)c2)nn1.O=CO.O=CO`, with 2.32%; and `CC(C(=O)N1CCCC1)N1CCN(S(=O)(=O)c2ccc(C(C)(C)C)cc2)CC1` (stereo not given), with 2.42%; and `CC(C)C(NC(=O)Cc1cccc2ccccc12)C(=O)Nc1cccc(C#N)c1` (stereo not given), with 6.6%.
On the same count and under the same terms, in the case of `Clc1ccc(CN2CCN(C3=NCCN3)CC2)cc1Cl` it was 2.1%; in that of `Clc1ccc(CCNc2cc(-c3ccccc3)nc3ncnn23)cc1`, 16.3%.
Turning to `O=C(NCCN1CCCC1)c1cc(NCCCCN2CCC(F)(F)CC2)nc2ccc(Cl)cc12`, the Inhibition came out at 2.73%.
Still for that read-out and setting: in the case of `O=C(c1ccc(NCCO)cc1)C1C[C@H]1c1ccc(Cl)cc1` (stereo not given in full) it was 6.88%; in that of `NC(=O)c1cc(-c2ccsc2)ccc1OCCOc1ccccc1`, 1.34%; in that of `COc1cc(CN2CCC3(C=Cc4ccccc43)CC2)cc2c1OCO2`, -0.19%.
Same read-out and setting: then `CN1CCCC1CCO[C@](C)(c1ccccc1)c1ccc(Cl)cc1.O=C(O)/C=C/C(=O)O` (stereo not given in full), with 1.54%; and `O=C(CN1CCOCC1)Nc1ccc2ncnc(Nc3ccc(OCc4cccc(F)c4)c(Cl)c3)c2c1`, with 5.94%; and `Nc1cccnc1Nc1ccc(Cl)cc1`, with 1.73%.
For `CNC(=O)c1nn(C)c2c1C(C)(C)Cc1cnc(Nc3ccc(N4CCN(C)CC4)cc3)nc1-2` [MILCICLIB], the Inhibition was found to be 4.83%.
Consider `Cc1nn(C)cc1C(C)Nc1nncc(-c2ccc(C(F)(F)F)cc2)n1` (stereo not given), for which the Inhibition stood at 3.9%.

The next assay relates to Cryptococcus neoformans. Conditions: Concentration 20 uM; ASSAY_TEST Inhibition of Fungal Growth; detection method Resazurin; Absorption (OD600-OD570); plate type 384well; NBS; CORNING #3640. (In general: Resazurin is reduced to fluorescent resorufin, in cell work by metabolically active cells.)
`CCc1nc2ccccc2n1CC(O)COc1cc(C)ccc1Cl` (stereo not given): the Inhibition is reported as -20.36%.
On the same count and under the same terms, then `CN1CCC(c2cc(-c3ccncc3)c(-c3ccc(F)cc3)[nH]2)CC1`, with 8.69%; and `Nc1ncnc2c1c(Cc1cccc3ccccc13)nn2CC1CCNCC1`, with -1.33%.
Still for that read-out and setting: in the case of `COc1ccc(-c2cc(NC(=O)c3ccc(F)cc3Cl)ccc2OC)cc1` it was 8.48%.
On the same count and under the same terms, then `O=C(Nc1ccc(F)c(-c2nc3cc(-c4ccccc4)cnc3[nH]2)c1)N1CCCC1`, with -3.95%; and `C[C@H](C(N)=O)N1CCCC[C@@H]1c1ccc(OCc2cccc(F)c2)cc1`, with -6.98%; and `CC(C)(CN)c1nc(-c2ccc(Cl)c(O)c2)c(-c2ccnc(N)n2)[nH]1.O=C(O)C(F)(F)F.O=C(O)C(F)(F)F`, with -6.49%.
In the case of `O=C(OCc1ccccc1)N1CCC(c2cc(-c3ccncc3)c(-c3ccc(F)cc3)[nH]2)CC1`, the Inhibition is -11.48%.
On to `CC(C)(C)n1nc(-c2ccccc2)c2c(N)ncnc21`, for which the Inhibition is -15.8%.
Same read-out and setting: in the case of `Cc1cc(C(=O)Nc2ccc(-c3ccccc3)cc2)no1` it was -3.33%; in that of `COc1ccc(-c2nn(C(C)C)c3ncnc(N)c23)cc1OC`, -0.18%; in that of `Cc1cc(NC(=O)c2ccc(S(=O)(=O)N(Cc3ccccc3)C(C)C)cc2)no1`, -4.62%.
For the compound `Cc1ccc2[nH]c(C3CCCNC3)c(-c3ccncc3)c2c1.Cl.Cl` (stereo not given), the Inhibition was found to be 1.08%.
Take `C[C@H](c1ccc2c(c1)CCCC2)N(C)c1ncc2c(N)nc(N)nc2n1`: the Inhibition was -9.74%.
On the same count and under the same terms, in the case of `COc1ccc(C2=NCCN2)cc1-c1cn(-c2cccc(C3=NCCN3)c2)nn1.O=C(O)C(F)(F)F.O=C(O)C(F)(F)F` it was -2.18%; in that of `Cc1ncc(-c2ccnc(Nc3ccc(S(C)(=O)=O)cc3)n2)n1C(C)C` [AZD-5438], -6.72%; in that of `CC(C)(C)OC(=O)N1CCN(c2cc(-c3ccc(Oc4ccccc4)cc3)n[nH]2)CC1`, -7.43%.
The same measure, in the same setting: in the case of `CC(=O)N(CCN(C(=O)c1ccc(F)cc1)c1ccccc1)c1ccccc1` it was -8.06%; in that of `Cc1cc2ccccc2n1CC(=O)N1CC(C(=O)N2CCCCC2)Oc2ccccc21` (stereo not given), -5.34%.
The same measure, in the same setting: in the case of `OCc1ccc(-c2cncc(Nc3cccc(Cl)c3)c2)cc1` it was -14.16%; in that of `Cc1ccc2oc(-c3cc(NC(=O)Cc4ccccc4)ccc3Cl)nc2c1`, -8.89%; in that of `COc1cc(C2=NCCN2)ccc1-n1cc(-c2cccc(C3=NCCN3)c2)nn1.O=CO.O=CO`, 7.56%.
With `CC(C(=O)N1CCCC1)N1CCN(S(=O)(=O)c2ccc(C(C)(C)C)cc2)CC1` (stereo not given), the Inhibition is recorded as -10.06%.
The same measure, in the same setting: then `CC(C)C(NC(=O)Cc1cccc2ccccc12)C(=O)Nc1cccc(C#N)c1` (stereo not given), with -4.4%; and `Clc1ccc(CN2CCN(C3=NCCN3)CC2)cc1Cl`, with -10.37%.
Still for that read-out and setting: in the case of `Clc1ccc(CCNc2cc(-c3ccccc3)nc3ncnn23)cc1` it was -16.06%; in that of `O=C(NCCN1CCCC1)c1cc(NCCCCN2CCC(F)(F)CC2)nc2ccc(Cl)cc12`, 24.05%; in that of `O=C(c1ccc(NCCO)cc1)C1C[C@H]1c1ccc(Cl)cc1` (stereo not given in full), 2.16%.
Same read-out and setting: in the case of `NC(=O)c1cc(-c2ccsc2)ccc1OCCOc1ccccc1` it was -0.49%; in that of `COc1cc(CN2CCC3(C=Cc4ccccc43)CC2)cc2c1OCO2`, -8.59%.
In the case of `CN1CCCC1CCO[C@](C)(c1ccccc1)c1ccc(Cl)cc1.O=C(O)/C=C/C(=O)O` (stereo not given in full), the Inhibition is on record as -7.21%.
Still for that read-out and setting: then `O=C(CN1CCOCC1)Nc1ccc2ncnc(Nc3ccc(OCc4cccc(F)c4)c(Cl)c3)c2c1`, with -1.06%; and `Nc1cccnc1Nc1ccc(Cl)cc1`, with -10.6%.
The same measure, in the same setting: then `CNC(=O)c1nn(C)c2c1C(C)(C)Cc1cnc(Nc3ccc(N4CCN(C)CC4)cc3)nc1-2` [MILCICLIB], with -4.76%; and `Cc1nn(C)cc1C(C)Nc1nncc(-c2ccc(C(F)(F)F)cc2)n1` (stereo not given), with -5.79%.
